Assay [1] is described as follows: qHTS assay for small molecule agonists of the p53 signaling pathway (AID 651631; calls by dose curve; note: nearly all actives have a fitted effect of over 15% in size; note: potency is the fitted concentration of half-maximal effect). The essentials: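 We treat p53RE-bla HCT-116 cells with compounds for 16 h at 37 °C, add LiveBLAzer B/G FRET substrate for 2 h at room temperature, and measure fluorescence intensity.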
On the technique in general: qHTS replaces the single test concentration by a dilution series.

The nature of assay [2]: qHTS assay for small molecules that induce genotoxicity in human embryonic kidney cells expressing luciferase-tagged ATAD5 (AID 651632). Note: nearly all actives have a fitted effect of over 15% in size. Note: potency is the fitted concentration of half-maximal effect. The essentials:
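HEK293T cells carrying luciferase-tagged ATAD5 were given compound or DMSO vehicle and incubated 16 hr at 37C, 5% CO2. Luciferase activity was read after 30 min at room temperature with Amplite; a rise signals genotoxic stress.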

Assay [3] can be described thus: qHTS assay for small molecule agonists of the p53 signaling pathway - cell viability (AID 651633; calls by dose curve;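 note: p53RE-bla HCT reporter cells with a stable beta-lactamase p53 reporter; series mostly up to about 83 µM; nearly all actives have a fitted effect of over 30% in size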). The essentials:
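Viability counter-read: CellTiter-Glo luminescence (30 min, room temperature) in the same p53RE-bla plates. These plates had been exposed to compounds for 16 h at 37 C.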

Assay [4] is described as follows: qHTS assay for small molecules that induce genotoxicity in human embryonic kidney cells expressing luciferase-tagged ATAD5 - cell viability (AID 651634; calls by dose curve; note: nearly all actives have a fitted effect of over 25% in size). The essentials:
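HEK293T cells carrying luciferase-tagged ATAD5, 2,000 cells/well, exposed to compound for 15.5 hr at 37C. Viability read as live-cell protease activity by CellTiter-Fluor fluorescence after 30 min at 37C.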

Assay [5] in a line: qHTS assay for small molecule disruptors of the mitochondrial membrane potential - cell viability (AID 720634; calls by dose curve;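 note: human HepG2 liver cancer cells; series mostly up to about 83 µM; nearly all actives have a fitted effect of over 20% in size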). The essentials:
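HepG2 cells, 2,000 per well, attached overnight, then treated 1 hr at 37 C, 5% CO2. Viability read as ATP by CellTiter-Glo luminescence after 30 min at room temperature. Read in the same wells as the m-MPI membrane-potential dye assay.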

Assay [6] in a line: qHTS assay for small molecule disruptors of the mitochondrial membrane potential (AID 720635). Note: potency is the fitted concentration of half-maximal effect. The essentials:
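Mitochondrial membrane potential tracked with Mito-MPS dye, red aggregates (ex 540/em 590 nm) against green monomers (ex 490/em 535 nm). Compound treatment 1 hr at 37C, dye 30 min in HepG2.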

Assay [7] can be described thus: qHTS assay to test for compound auto fluorescence at 590 nm (red) in HepG2 cells (AID 720674). The essentials:
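1 hr compound incubation on HepG2 cells, 37 C, 5% CO2; plate read ex 540 nm / em 590 nm; intensities reported as Rose Bengal sodium equivalents.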

Assay [8] in a line: qHTS assay to test for compound auto fluorescence at 460 nm (blue) in HEK293 cells (AID 720678). The essentials:
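Blue-channel (Ex/Em 405/460 nm) intensity measured in HEK293 cultures after overnight compound exposure at 37C; signal expressed relative to triamterene. Cells plated 2,000 per well in 10% dialyzed FBS medium and allowed 4-5 hr to attach.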

Assay [9] in a line: qHTS assay to test for compound auto fluorescence at 590 nm (red) in HEK293 cells (AID 720679). The essentials:
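Red-channel autofluorescence (Ex/Em 540/590 nm; Rose Bengal sodium reference) was measured after overnight 37C, 5% CO2 exposure of attached HEK293 cells, 2,000 per well in medium with 10% dialyzed FBS.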

Assay [10] in a line: qHTS assay to test for compound auto fluorescence at 535 nm (green) in HEK293 cells (AID 720680).
A short description of assay [11]: qHTS assay to test for compound auto fluorescence at 460 nm (blue) in HEK293 cell free culture (AID 720681). The essentials:
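Blue fluorescence (Ex 405/Em 460 nm, triamterene-equivalent) was read immediately after pin transfer of compound or DMSO into medium (DMEM, 10% FBS) without cells.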

Assay [12] is described as follows: qHTS assay to test for compound auto fluorescence at 535 nm (green) in HEK293 cell free culture (AID 720682). The essentials:
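Green-channel intensity (Ex/Em 485/535 nm) was recorded from compound-treated wells containing only DMEM with 10% FBS. Fluorescein provided the equivalency standard.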

Assay [13] can be described thus: qHTS assay to test for compound auto fluorescence at 590 nm (red) in HEK293 cell free culture (AID 720683). The essentials:
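Red-channel autofluorescence of compounds in culture medium (DMEM, 10% FBS), no cells, measured at 540/590 nm. Rose Bengal sodium is the reference fluorophore for equivalence.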

Assay [14] can be described thus: qHTS assay to test for compound auto fluorescence at 590 nm (red) in HepG2 cell free culture (AID 720684). The essentials: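 Steps: dispense MEM/10% FBS medium, no cells; pin compound or DMSO vehicle; read red channel, Ex/Em 540/590 nm. Output given as Rose Bengal sodium equivalents.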
Assay [15] is described as follows: qHTS assay to test for compound auto fluorescence at 460 nm (blue) in HepG2 cell free culture (AID 720685). The essentials:
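Compound (23 nL) or DMSO pinned into cell-free MEM with 10% FBS; blue fluorescence read at 405/460 nm excitation/emission, expressed as auto-fluorescence equivalency to triamterene.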

Assay [16] can be described thus: qHTS assay to test for compound auto fluorescence at 535 nm (green) in HepG2 cell free culture (AID 720686).
A short description of assay [17]: qHTS assay to test for compound auto fluorescence at 460 nm (blue) in HepG2 cells (AID 720687). The essentials:
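Blue-channel autofluorescence (Ex/Em 405/460 nm, triamterene-equivalent) was measured after 1 hr compound exposure at 37 C, 5% CO2. Cells were HepG2, plated overnight at 37 C in MEM plus 10% FBS.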

The nature of assay [18]: qHTS assay to test for compound auto fluorescence at 535 nm (green) in HepG2 cells (AID 720675).
Assay [19] addresses Glucocorticoid receptor (Homo sapiens) (UniProt P04150). Put plainly: qHTS assay to identify small molecule agonists of the glucocorticoid receptor (GR) signaling pathway (AID 720691; active = well fitted activation curve with a large enough effect in the signal ratio in the repeat runs, not every such curve was filed as active; the % refers to the signal ratio). The essentials: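 GR-bla HeLa cells carrying a GRE-driven beta-lactamase reporter, exposed to compounds for 18 h at 37 C. Reporter activation read as fluorescence after 2 h with LiveBLAzer B/G FRET substrate at room temperature.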

The target is the same in assay [20]. Put plainly: qHTS assay to identify small molecule antagonists of the glucocorticoid receptor (GR) signaling pathway (AID 720692; active = well fitted inhibition curve with a large enough effect in the signal ratio in the repeat runs, not every such curve was filed as active; the % refers to the signal ratio). The essentials: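 GR-bla HeLa cells carrying a GRE-driven beta-lactamase reporter received compound after 4 h plating, then dexamethasone (5 nM final). After 18 h at 37C, the FRET substrate was loaded for 2 h at room temperature and fluorescence read.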

Values without a mark were called inactive. Inconclusive results are not listed. Calls of active or inactive are those of the source. Unless noted, calls come from the whole dose curve; as a rule, active = well fitted curve in the direction sought with a large enough effect in the repeat runs; inconclusive = weak or mixed curves; inactive = no such curve, though single readings can be large; an effect the other way counts as inactive or inconclusive.

Glucocorticoid receptor (Homo sapiens), sequence (P04150 whole entry, looked up): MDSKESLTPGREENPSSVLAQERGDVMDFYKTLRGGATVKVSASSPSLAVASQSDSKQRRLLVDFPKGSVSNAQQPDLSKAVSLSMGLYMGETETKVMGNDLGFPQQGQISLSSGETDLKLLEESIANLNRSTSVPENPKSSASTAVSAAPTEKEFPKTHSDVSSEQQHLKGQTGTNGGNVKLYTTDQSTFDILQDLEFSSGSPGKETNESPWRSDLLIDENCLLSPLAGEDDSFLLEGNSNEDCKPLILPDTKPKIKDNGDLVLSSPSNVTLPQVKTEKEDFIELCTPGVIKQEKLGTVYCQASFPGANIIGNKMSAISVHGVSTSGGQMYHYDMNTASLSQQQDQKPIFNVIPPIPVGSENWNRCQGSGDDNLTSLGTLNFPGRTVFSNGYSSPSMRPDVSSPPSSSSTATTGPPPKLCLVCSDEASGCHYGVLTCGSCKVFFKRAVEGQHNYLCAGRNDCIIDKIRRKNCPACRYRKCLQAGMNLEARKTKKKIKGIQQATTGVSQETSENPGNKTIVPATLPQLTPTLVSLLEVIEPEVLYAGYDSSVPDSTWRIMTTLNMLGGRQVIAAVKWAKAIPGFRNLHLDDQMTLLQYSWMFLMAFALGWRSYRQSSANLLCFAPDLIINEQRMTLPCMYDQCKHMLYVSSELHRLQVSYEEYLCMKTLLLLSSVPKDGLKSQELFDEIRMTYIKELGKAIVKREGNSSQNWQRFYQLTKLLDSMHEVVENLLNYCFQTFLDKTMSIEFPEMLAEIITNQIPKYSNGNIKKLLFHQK

Take `CCN(CC)C(C)=O`: the Potency result in [1], in assay [2], in assay [3], in assay [4], in assay [5] and in [6] was “inactive” in each case. Moreover, the Potency result in [8], in assay [11], in assay [15] and in assay [17] was “inactive” throughout. The outcome in assay [7], in assay [9], in assay [10], in assay [12], in [13] and in assay [14] was inactive. Moreover, in assay [16], the outcome was inactive.
With `COc1ccc(OC)c(OC)c1`, the Potency result in assay [1], in assay [2], in assay [3], in assay [4], in assay [5] and in assay [6] was “inactive” in each case. The Potency entry in assay [8], in assay [11], in [15], in assay [19] and in assay [20] was “inactive” in each case. The result in assay [7], in assay [18], in assay [9], in assay [10], in assay [12] and in [14] was inactive. In [16], the compound was classed as inactive.
In the case of `O=[N+]([O-])c1cc[n+]([O-])cc1`, the Potency entry in [1], in [2], in assay [3], in [4], in assay [5] and in [6] was “inactive” throughout. Besides, the Potency entry in assay [8], in assay [11], in [15] and in assay [17] was “inactive” in each case. The call in assay [7], in assay [18], in assay [9], in [10], in assay [12] and in assay [13] was inactive. Besides, the compound was classed as inactive in assay [14] and in assay [16].
`Nc1ccc(C(=O)Nc2ccccc2N)cc1`: the results for the Potency in [1], in [2] and in [6] were 10.6 µM (active), 8.41 µM (active) and 13.3 µM (active), respectively. The Potency result in assay [3], in assay [4], in assay [5], in assay [8], in assay [11] and in assay [15] was “inactive” each time. Besides, the Potency entry in assay [17] was “inactive”. In addition, the compound was called inactive in assay [7], in assay [18], in assay [9], in assay [10], in assay [12] and in assay [13]. For the same compound, the compound was called inactive in assay [14] and in assay [16].
`Cc1cccc(Oc2ccccc2)c1`: the Potency entry in assay [1], in [2], in [3], in assay [4], in assay [5] and in assay [6] was “inactive” throughout. The Potency entry in assay [8], in [11], in [15], in [17], in assay [19] and in assay [20] was “inactive” each time. Besides, the compound was classed as inactive in assay [7], in [18], in assay [9], in assay [10], in assay [12] and in assay [13]. In addition, the call in [14] and in assay [16] was inactive.
Regarding `CC(=O)NCCCS(=O)(=O)O`, the Potency entry in [1], in assay [2], in [3], in [4], in assay [5] and in [6] was “inactive” in each case. Also, the Potency entry in assay [8], in assay [11], in [15], in assay [17], in assay [19] and in assay [20] was “inactive” each time. Further, the call in assay [7], in assay [18], in assay [9], in assay [10], in [12] and in assay [13] was inactive. The result in [14] and in assay [16] was inactive.
Regarding `CC(=O)OCCc1ccccc1`, the Potency result in [1], in [2], in assay [3], in assay [4], in [5] and in assay [6] was “inactive” each time. Besides, the Potency entry in assay [8], in assay [11], in [15], in assay [17], in [19] and in assay [20] was “inactive” throughout. In addition, the call in assay [7], in [18], in assay [9], in assay [10], in [12] and in assay [14] was inactive. Also, the call in [16] was inactive.

The values are drawn from PubChem BioAssay (Tox21).
